Hits are enriched below; roughly 12% of the tested compounds scored in any of these assays.
Sfp inh: qHTS Assay for Inhibitors of Bacillus subtilis Sfp phosphopantetheinyl transferase (PPTase) | 4'-phosphopantetheinyl transferase ffp (Bacillus subtilis), Q9F4F7 | Biochemical Sfp PPTase activity, qHTS | Potency, µM, inactives show largest response in the series, negative = inhibition, actives largely listed as inhibitors | 310,000 compounds, 3.5% hits | AID 1490, 2009;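 also: the enzyme is Sfp with the accession as filed and its product quenches rhodamine fluorescence; 0% = enzyme reaction without inhibitor and -100% = no enzyme wells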
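With Hepes-Na pH 7.6 buffer containing 10 mM MgCl2, Sfp (15 nM) modified BHQ-2-YbbR (12.5 uM) using rhodamine-CoA (5 uM). Two reads 30 minutes apart at 525/598 nm yielded each well's rate.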
G9a inh: qHTS Assay for Inhibitors of Histone Lysine Methyltransferase G9a | G9a H3K9 monomethylation, AlphaScreen, 2 h | Potency, µM (doses to about 102 µM), for the others: at the top dose activity, negative = inhibition, hits mostly inhibitors | 350,000 compounds, 8.8% hits | AID 504332, 2011; also: % is scaled to controls: 0 for no effect and ±100 for the full control effect; nearly all actives have a fitted effect of over 75% in size
Target sequence (Q96KQ7 913-1193 limits assumed): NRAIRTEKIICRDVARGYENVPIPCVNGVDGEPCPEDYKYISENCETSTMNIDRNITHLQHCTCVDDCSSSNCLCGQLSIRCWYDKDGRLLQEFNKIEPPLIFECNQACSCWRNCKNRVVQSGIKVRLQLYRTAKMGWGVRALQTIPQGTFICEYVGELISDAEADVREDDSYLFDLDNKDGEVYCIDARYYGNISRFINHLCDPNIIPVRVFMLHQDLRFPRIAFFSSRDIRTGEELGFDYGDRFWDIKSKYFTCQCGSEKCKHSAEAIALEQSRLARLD
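Enzyme 20 nM + cpd, 15 min RT; add b-H3K9 pep 500 nM / SAM 20 uM; 2 h RT; anti-H3K9me1 Ab 0.5 ug/mL + SA donor / anti-rabbit acceptor beads 20 ug/mL each, 10 min; AlphaScreen read.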
JMJD2A Tudor: qHTS Assay for Inhibitors of JMJD2A-Tudor Domain; Potency, µM (highest dose often 114 µM), for the others: at the top dose activity change, negative = inhibition, hits mostly inhibitors; 390,000 compounds, 4.4% hits; AlphaScreen JMJD2A-Tudor / H3K4me3 peptide binding; Lysine-specific demethylase 4A (Homo sapiens), O75164; also: % is scaled to controls: 0 for no effect and ±100 for the full control effect; nearly all actives have a fitted effect of over 50% in size
BAZ2B inh: qHTS Assay for Inhibitors of BAZ2B; AlphaScreen BAZ2B-H3K14Ac peptide displacement; Potency, µM (highest dose often 114 µM), for inactives: top-dose activity change, negative = inhibition, usual class: inhibitors; 360,000 compounds, 4.4% hits; also: % is scaled to controls: 0 for no effect and ±100 for the full control effect; nearly all actives have a fitted effect of over 60% in size
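BAZ2B 50 nM plus b-H3(5-23)K14Ac 50 nM, PBS pH 7.4/0.01% Tween-20, 30 min RT; compound added (max 110 uM), 30 min RT; streptavidin donor/Ni-chelate acceptor beads 10 ug/mL final, 20 min dark; AlphaScreen read.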
L3MBTL1 inh: qHTS Assay for the Inhibitors of L3MBTL1; Lethal(3)malignant brain tumor-like protein 1 (Homo sapiens), Q9Y468; 230,000 compounds, 0.66% hits; Potency, µM (highest dose often 57.1 µM), without a hit: at the top dose activity, negative = inhibition, most hits filed as inhibitors; AlphaScreen L3MBTL1–H3K9me1 peptide binding; also: % is scaled to controls: 0 for no effect and ±100 for the full control effect; nearly all actives have a fitted effect of over 60% in size
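L3MBTL1 50 nM + b-AHA-H3(1-15)K9me1 75 nM, 30 min RT; compound added, 30 min RT; streptavidin donor/Ni-chelate acceptor beads 10 ug/mL each final, 30 min RT dark; AlphaScreen read.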
HP1b chromo inh: HTS for Inhibitors of HP1-beta Chromodomain Interactions with Methylated Histone Tails. AID 540317, 2011. Potency, µM (doses to about 114 µM), for the others: top-dose activity change, negative = inhibition, usual class: inhibitors. Chromobox protein homolog 1 (Homo sapiens), P83916. 390,000 compounds, 0.56% hits. AlphaScreen HP1-beta / biotin-H3K9me3 peptide binding; also: nearly all actives have a fitted effect of over 70% in size
Target sequence (P83916 whole entry, looked up): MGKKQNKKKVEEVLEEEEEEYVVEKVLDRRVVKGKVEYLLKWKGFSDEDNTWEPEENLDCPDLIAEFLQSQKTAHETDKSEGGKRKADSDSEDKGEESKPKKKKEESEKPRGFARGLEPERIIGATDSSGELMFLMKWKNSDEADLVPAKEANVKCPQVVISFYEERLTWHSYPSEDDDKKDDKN
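HP1-beta protein (50 nM final) preincubated 30 min at room temperature with biotinylated H3(1-18)K9me3 peptide (50 nM) in PBS pH 7.4, 0.01% Tween-20, then compound added for 30 min. AlphaScreen streptavidin donor/nickel chelate acceptor beads (10 ug/mL final), 30 min dark, luminescence read.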
* hit, by the source's call; ? = inconclusive; nt = no result given; [ ] = dose if it differs, or a comment. Calls follow the shape of the dose curve; as a rule, active = well fitted curve in the direction sought with a large enough effect; inconclusive = small, poorly fitted or top-dose-only effect, or another doubt; inactive = no such curve, though single readings can be large; an effect the other way counts as inactive or inconclusive. Potency is read from the fitted curve at half-maximal effect.

SMILES	Sfp inh	G9a inh	JMJD2A Tudor	BAZ2B inh	L3MBTL1 inh	HP1b chromo inh
CC12CCC(C(=O)N(CCCCN3CCN(Cc4ccccc4)CC3)C1=O)C2(C)C (stereo not drawn)	11%	56µM*	?	-16%	3%	-6%
COc1ccc(CCNC(=O)CSc2cc(=O)n(C)c3ccccc23)cc1OC	nt	?	-5%	nt	nt	48%
CN(C)/[N+]([O-])=N/Oc1cc(O/[N+]([O-])=N/N2CCCC2CO)c([N+](=O)[O-])cc1[N+](=O)[O-] (stereo not drawn)	79µM*	nt	-25%	nt	nt	2%
NNc1nc2ccccc2c(=O)n1Cc1ccccc1	20µM*	nt	?	-18%	nt	13%
O=C(CSc1cn(CC(=O)N2CCCC2)c2ccccc12)Nc1cc(C(F)(F)F)ccc1Cl	nt	-4%[59 µM]	-23%	-16%	nt	16%
Cc1csc2nc(COc3ccccc3NC(=O)c3ccccc3Cl)cc(=O)n12	nt	-7%[59 µM]	-1%	-12%	nt	22%
CCN(CC)c1ccc(NC(=O)CN2CCN(S(=O)(=O)c3ccc(C(C)C)cc3)CC2)cc1	nt	?	14µM*	7.9µM*	nt	?
CCOC(=O)c1ccn(-c2nc(-c3cccc(OC)c3)cc(C(F)(F)F)n2)n1	nt	6%[59 µM]	-1%	12%	nt	43%
CNC[C@H](Cc1ccccc1)NC[C@@H](Cc1cccc2ccccc12)NCCc1ccc(C)cc1	50µM*	?	?	?	-6%	6%
O=C(Cc1ccccc1)Nc1ccc(N2CCCCC2)cc1	7%	28µM*	-24%	-24%	nt	32%
Cc1oc(-c2ccc(Cl)cc2)nc1CS(=O)CC(=O)NCCc1ccccc1 (stereo not drawn)	nt	6%[59 µM]	-27%	-13%	nt	20%
CC(C)OCCOc1ccc2oc(-c3ccco3)cc(=O)c2c1	8%	-3%[59 µM]	?	56µM*	?	?
CCOC(=O)C1CCCN(C(=O)c2ccc3c(c2)OCCO3)C1 (stereo not drawn)	nt	11%	-12%	5%	11%	46%
Cc1ccc(OCC(=O)N/N=C/c2cccc3cccnc23)cc1	-9%	nt	56µM*	32µM*	nt	16%
COc1ccccc1OCC(=O)N1CCCC(Nc2ccc(C)c(C)c2)C1 (stereo not drawn)	3%	nt	?	?	nt	-28%
COc1ccc(CCNC(=O)CCCc2nnc3n(C)c(=O)c4sccc4n23)cc1OC	1%	22µM*	-4%	?	nt	25%
Cc1ccc(NC(=O)CN2C(=O)S/C(=C\c3cccn3-c3cccc(C(=O)O)c3)C2=O)c(C)c1	50µM*	?	22µM*	40µM*	?	50µM*
Cc1cc(C)cc(C(=O)Nc2c(C(=O)Nc3ccccc3F)oc3ccccc23)c1	nt	35%[59 µM]	1%	-6%	nt	86%
Cc1cccc(-n2cc(CNCCN3CCOC3=O)c(-c3cccc(F)c3)n2)c1	5%	nt	-14%	2%	2%	19%
O=C(Nc1ccc(Cl)c(S(=O)(=O)N2CCCC2)c1)c1nn(CCO)c(=O)c2ccccc12	nt	50µM*	-33%	-29%	-2%	1%
Cc1ccc(S(=O)(=O)c2nnn3c2nc(N2CCC(C)CC2)c2cc(Cl)ccc23)cc1C	nt	4%[59 µM]	5%	11%	nt	34%
Cc1n[nH]c(=S)n1/N=C/c1ccc(OCc2ccc(Cl)cc2Cl)cc1	?	11µM*	-6%	4%	16%	50%
CCc1ccc(NC(=O)C(C)OC(=O)c2cccc(S(=O)(=O)N3CCc4ccccc4C3)c2)cc1 (stereo not drawn)	89µM*	7.9µM*	-19%	15%	21%	28%
OCC[C@@H]1C[C@@H](O)[C@H](O)[C@]2(CCCc3ccccc3O2)O1	12%	-5%	-6%	-30%	0%	43%
O=C(Nc1ccc(S(=O)(=O)N2CCCC2)cc1)c1cncc(Br)c1	nt	-2%[59 µM]	-17%	8%	6%	24%
